The results in this text go back to PubChem BioAssay (Tox21).

A number with no mark means an inactive call. Inconclusive results are not listed. Activity calls are given as the source filed them. Unless noted, the call rests on the fitted dose curve; in most records, active means well fitted curve in the direction sought with a large enough effect in the repeat runs; inconclusive means weak or mixed curves; inactive means no such curve, though single readings can be large; an effect the other way counts as inactive or inconclusive.

Assay [1] is described as follows: qHTS assay to test for compound auto fluorescence at 535 nm (green) in HEK293 cells (AID 720680). In general terms: Quantitative high-throughput screening tests each substance at several concentrations.
A short description of assay [2]: qHTS assay to test for compound auto fluorescence at 460 nm (blue) in HEK293 cell free culture (AID 720681). A digest of the protocol:
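Blue fluorescence (Ex 405/Em 460 nm, triamterene-equivalent) was read immediately after pin transfer of compound or DMSO into medium (DMEM, 10% FBS) without cells.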

The nature of assay [3]: qHTS assay to test for compound auto fluorescence at 535 nm (green) in HEK293 cell free culture (AID 720682). The gist of the method:
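Measurement is a direct plate read of green fluorescence (485 nm in, 535 nm out) after compound addition to serum-supplemented DMEM lacking cells, with fluorescein used to express intensities.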

A short description of assay [4]: qHTS assay to test for compound auto fluorescence at 590 nm (red) in HEK293 cell free culture (AID 720683). A digest of the protocol:
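Red-channel autofluorescence of compounds in culture medium (DMEM, 10% FBS), no cells, measured at 540/590 nm. Rose Bengal sodium is the reference fluorophore for equivalence.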

Assay [5] in a line: qHTS assay to test for compound auto fluorescence at 590 nm (red) in HepG2 cell free culture (AID 720684). A digest of the protocol:
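Cell-free; medium MEM + 10% FBS; compound or DMSO added by pintool; read Ex 540/Em 590 nm; Rose Bengal sodium as red reference fluorophore.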

Assay [6] can be described thus: qHTS assay to test for compound auto fluorescence at 460 nm (blue) in HepG2 cell free culture (AID 720685). The gist of the method: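 Cell-free plates of MEM plus 10% FBS received 23 nL compound or DMSO vehicle; blue-channel (405/460 nm) intensity scored against triamterene as reference fluorophore.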
A short description of assay [7]: qHTS assay to test for compound auto fluorescence at 535 nm (green) in HepG2 cell free culture (AID 720686).
Assay [8] can be described thus: qHTS assay to test for compound auto fluorescence at 460 nm (blue) in HepG2 cells (AID 720687). The gist of the method: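 Blue-channel autofluorescence (Ex/Em 405/460 nm, triamterene-equivalent) was measured after 1 hr compound exposure at 37 C, 5% CO2. Cells were HepG2, plated overnight at 37 C in MEM plus 10% FBS.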
A short description of assay [9]: qHTS assay to identify small molecule antagonists of the glucocorticoid receptor (GR) signaling pathway - cell viability counter screen (AID 720693). Further: nearly all actives have a fitted effect of over 55% in size. Further: potency means the concentration at half of the fitted maximal effect.
The nature of assay [10]: qHTS assay for identifying genotoxic compounds that show differential cytotoxicity against isogenic chicken DT40 cell lines with known DNA damage response pathways - Rev3 mutant cell line (AID 743014). Further: nearly all actives have a fitted effect of over 55% in size. Further: potency means the concentration at half of the fitted maximal effect.
Assay [11] can be described thus: qHTS assay to identify small molecule antagonists of the androgen receptor (AR) signaling pathway - cell viability counter screen (AID 743033; further: nearly all actives have a fitted effect of over 45% in size; further: potency means the concentration at half of the fitted maximal effect).
Assay [12] can be described thus: qHTS assay to identify small molecule antagonists of the androgen receptor (AR) signaling pathway using the MDA cell line - cell viability counter screen (AID 743041; further: nearly all actives have a fitted effect of over 45% in size; further: potency means the concentration at half of the fitted maximal effect). The gist of the method:
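Viability read by CellTiter-Fluor fluorescence in the same wells as the antagonist screen, added after 15.5 h of a 16 h, 37C exposure. Human breast carcinoma MDA-kb2 AR-luc cells, compounds co-dosed with agonist R1881.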

Assay [13] addresses Glucocorticoid receptor (Homo sapiens) (UniProt P04150). Put plainly: qHTS assay to identify small molecule antagonists of the glucocorticoid receptor (GR) signaling pathway (AID 720692; active means well fitted inhibition curve with a large enough effect in the signal ratio in the repeat runs, not every such curve was filed as active; the % refers to the signal ratio; further: potency means the concentration at half of the fitted maximal effect). A digest of the protocol:
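Read-out: beta-lactamase FRET substrate fluorescence, 2 h at room temperature, in HeLa cells stably carrying a GRE-driven bla reporter. Compounds were co-incubated with 5 nM dexamethasone agonist (final) for 18 h at 37 C.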

The nature of assay [14]: qHTS assay for identifying genotoxic compounds that show differential cytotoxicity against isogenic chicken DT40 cell lines with known DNA damage response pathways - wild type cell line (AID 743012). Further: nearly all actives have a fitted effect of over 60% in size. Further: potency means the concentration at half of the fitted maximal effect. A digest of the protocol:
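CellTiter-Glo luminescence readout of viability in wild type DT40 cells after 40 h compound exposure at 37 C/5% CO2; 300 cells/well; reagent incubated 30 min at room temperature before reading.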

Assay [15] can be described thus: qHTS assay for identifying genotoxic compounds that show differential cytotoxicity against isogenic chicken DT40 cell lines with known DNA damage response pathways - Rad54/Ku70 mutant cell line (AID 743015). Further: nearly all actives have a fitted effect of over 60% in size. Further: potency means the concentration at half of the fitted maximal effect.
Assay [16] deals with Androgen receptor (Homo sapiens) (UniProt P10275). Put plainly: qHTS assay to identify small molecule antagonists of the androgen receptor (AR) signaling pathway (AID 743035; active means well fitted inhibition curve with a large enough effect in the signal ratio in the repeat runs, not every such curve was filed as active; the % refers to the signal ratio; further: potency means the concentration at half of the fitted maximal effect). The gist of the method: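 AR-bla HEK293 reporter cells; 4 h settle at 37C/5% CO2; compound + R1881 agonist, 16 h at 37C; LiveBLAzer B/G FRET substrate 2 h RT; fluorescence intensity read. qHTS format.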
Sequence of Androgen receptor (Homo sapiens) (P10275 whole entry, looked up): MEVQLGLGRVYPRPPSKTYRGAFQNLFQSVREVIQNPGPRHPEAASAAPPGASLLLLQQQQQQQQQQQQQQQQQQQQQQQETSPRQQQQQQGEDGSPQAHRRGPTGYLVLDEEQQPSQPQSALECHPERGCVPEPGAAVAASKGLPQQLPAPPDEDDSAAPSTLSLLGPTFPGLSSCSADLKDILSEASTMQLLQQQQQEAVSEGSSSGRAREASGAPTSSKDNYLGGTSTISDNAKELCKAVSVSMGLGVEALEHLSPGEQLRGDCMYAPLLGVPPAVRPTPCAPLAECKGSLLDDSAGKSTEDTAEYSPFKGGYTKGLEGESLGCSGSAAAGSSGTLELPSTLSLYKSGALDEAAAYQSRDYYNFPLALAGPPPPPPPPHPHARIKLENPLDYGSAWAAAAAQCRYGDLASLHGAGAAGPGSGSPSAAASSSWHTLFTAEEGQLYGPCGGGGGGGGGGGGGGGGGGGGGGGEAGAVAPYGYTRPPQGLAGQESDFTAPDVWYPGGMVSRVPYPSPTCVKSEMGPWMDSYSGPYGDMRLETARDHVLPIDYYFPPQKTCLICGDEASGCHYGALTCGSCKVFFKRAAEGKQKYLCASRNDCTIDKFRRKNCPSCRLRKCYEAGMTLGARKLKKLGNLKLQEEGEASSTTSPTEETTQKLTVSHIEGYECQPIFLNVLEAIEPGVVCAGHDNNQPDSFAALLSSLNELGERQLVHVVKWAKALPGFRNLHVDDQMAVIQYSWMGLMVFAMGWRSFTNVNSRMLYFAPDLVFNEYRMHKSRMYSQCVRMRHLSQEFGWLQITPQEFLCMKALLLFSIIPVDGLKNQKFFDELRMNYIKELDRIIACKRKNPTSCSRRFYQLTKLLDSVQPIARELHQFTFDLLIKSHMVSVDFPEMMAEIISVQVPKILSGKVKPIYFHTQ

Assay [17] has the same target. Put plainly: qHTS assay to identify small molecule agonists of the androgen receptor (AR) signaling pathway (AID 743036; active means well fitted activation curve with a large enough effect in the signal ratio in the repeat runs, with a control signal flat, not every such curve was filed as active; the % refers to the signal ratio). A digest of the protocol: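 Beta-lactamase under UAS control, stably integrated in HEK293 GripTite cells, reports receptor activation. After 16 h compound treatment, cells received FRET substrate for 2 h at room temperature before fluorescence reading.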

Assay [18] shares this target. Put plainly: qHTS assay to identify small molecule agonists of the androgen receptor (AR) signaling pathway using the MDA cell line (AID 743040; further: nearly all actives have a fitted effect of over 20% in size). A digest of the protocol: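 Luciferase agonist assay: 16 h compound exposure at 37C without CO2 in MDA-kb2 AR-luc cells, whose MMTV promoter responds to both AR and GR. Luminescence measured after 30 min room-temperature incubation with ONE-Glo.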

For assay [19] the target is unchanged. Description: qHTS assay to identify small molecule antagonists of the androgen receptor (AR) signaling pathway using the MDA cell line (AID 743042; further: nearly all actives have a fitted effect of over 55% in size). The gist of the method:
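Antagonist mode: compounds plus R1881 agonist added to MDA-kb2 AR-luc cells, incubated 16 h at 37C. Luciferase reporter luminescence quantified, with multiplexed CellTiter-Fluor readout for cell viability.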

In assay [20] the target is Glucocorticoid receptor (Homo sapiens) (UniProt P04150). Put plainly: qHTS assay to identify small molecule agonists of the glucocorticoid receptor (GR) signaling pathway (AID 720691; active means well fitted activation curve with a large enough effect in the signal ratio in the repeat runs, not every such curve was filed as active; the % refers to the signal ratio). The conditions noted are these: GR-bla HeLa, beta-lactamase reporter ratio, 18 h; activation: at 62.4 µM (top of the series). A digest of the protocol: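 HeLa GR-bla reporter line; cells pre-incubated 4 h, compound in DMSO 18 h at 37 C; LiveBLAzer B/G FRET substrate 2 h RT; fluorescence intensity read-out.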
Sequence of Glucocorticoid receptor (Homo sapiens) (P04150 whole entry, looked up): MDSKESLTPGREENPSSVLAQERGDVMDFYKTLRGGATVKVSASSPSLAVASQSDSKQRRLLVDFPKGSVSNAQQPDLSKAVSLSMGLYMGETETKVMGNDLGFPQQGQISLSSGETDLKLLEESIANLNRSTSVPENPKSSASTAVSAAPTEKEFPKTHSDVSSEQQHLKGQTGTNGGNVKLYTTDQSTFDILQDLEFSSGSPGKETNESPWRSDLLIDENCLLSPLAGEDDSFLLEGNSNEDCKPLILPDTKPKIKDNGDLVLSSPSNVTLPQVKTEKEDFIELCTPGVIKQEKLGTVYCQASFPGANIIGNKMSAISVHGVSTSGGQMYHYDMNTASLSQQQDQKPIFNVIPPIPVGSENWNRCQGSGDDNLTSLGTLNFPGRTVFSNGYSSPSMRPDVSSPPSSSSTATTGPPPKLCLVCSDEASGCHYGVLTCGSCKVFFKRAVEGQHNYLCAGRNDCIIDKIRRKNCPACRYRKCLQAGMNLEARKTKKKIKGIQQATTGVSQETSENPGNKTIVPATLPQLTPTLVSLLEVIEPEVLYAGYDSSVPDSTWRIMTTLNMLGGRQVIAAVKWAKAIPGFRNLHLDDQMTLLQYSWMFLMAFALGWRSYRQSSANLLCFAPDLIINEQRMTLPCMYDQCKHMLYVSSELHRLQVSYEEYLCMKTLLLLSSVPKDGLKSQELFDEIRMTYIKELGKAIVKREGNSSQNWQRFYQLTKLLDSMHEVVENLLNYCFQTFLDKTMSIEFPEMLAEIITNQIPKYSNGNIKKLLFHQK
On the % scale 0 is the no-effect control and ±100 the full control effect.

Regarding `CC(CN(C)C)CN1c2ccccc2CCc2ccccc21` (configuration not stated), the fluorescence, % of fluorescein in assay [1] was 0.0583% [at 18.6 µM]. The fluorescence, % of fluorescent control in [2] is 0.133% [at 18.6 µM]; in assay [4], 0.264% [at 18.6 µM]; in [6] it was 0.118% [at 18.6 µM]; in assay [8], -0.0977% [at 18.6 µM]. Moreover, in assay [3], the activity change was -0.0046% [at 18.6 µM, active compounds read high]. For the same compound, in assay [5], the fluorescence, % of Rose Bengal is 0.0079% [at 18.6 µM]. In assay [7], the fluorescence, % of fluorescein control was -0.0071% [at 18.6 µM]. The Potency result in assay [9], in assay [11] and in assay [12] was “inactive” in each case. For the same compound, in assay [10], the Potency is 12.7 µM (active).
On to `CC(=O)Oc1ccc(C2(c3ccc(OC(C)=O)cc3)Oc3ccccc3NC2=O)cc1`, for which the Potency result in [1], in assay [2], in assay [3], in [4], in assay [5] and in assay [6] was “inactive” throughout. Moreover, the Potency entry in [7], in assay [8], in assay [11] and in assay [12] was “inactive” each time. The Potency in assay [13] was 19 µM (active).
Turning to `C=CC(=O)OCCOCC(CC)(COCCOC(=O)C=C)COCCOC(=O)C=C`, the Potency result in [1], in assay [2], in assay [3], in assay [4], in assay [5] and in assay [6] was “inactive” in each case. Further, the Potency result in [7] and in [8] was “inactive” each time. Further, the Potency in assay [13] is 22.8 µM (active); in [14], 6.37 µM (active); in [10] it was 4.51 µM (active); in [15] it was 5.06 µM (active); in [11], 22.8 µM (active).
In the case of `C=CC(=C)CCC=C(C)C`, the Potency entry in assay [1], in [2], in [3], in assay [4], in assay [5] and in assay [6] was “inactive” throughout. For the same compound, the Potency entry in assay [7], in assay [8], in assay [13], in assay [9], in assay [11] and in assay [12] was “inactive” in each case.
Take `C/C=C/C(=O)Oc1c(CCCCCC(C)C)cc([N+](=O)[O-])cc1[N+](=O)[O-]`: the Potency entry in [1], in assay [2], in [3], in [4], in [5] and in assay [6] was “inactive” in each case. Besides, the Potency entry in assay [7] and in [8] was “inactive” throughout. The Potency is 3.09 µM (active) in [13]; 3.44 µM (active) in [14]; 3.44 µM (active) in [10]; 2.43 µM (active) in assay [15]; 7.76 µM (active) in [11]; 7.7 µM (active) in assay [12].
Regarding `C[C@@H]1CC[C@H]2C(C)(C)[C@H]3C[C@@]12CC[C@@]3(C)O`, the Potency entry in assay [1], in [2], in assay [3], in assay [4], in assay [5] and in [6] was “inactive” in each case. Further, the Potency entry in assay [7], in assay [8], in assay [9], in [10], in [15] and in assay [11] was “inactive” each time. Moreover, the Potency result in [16], in assay [18], in [12] and in assay [19] was “inactive” each time. Moreover, the outcome in [17] was inactive.
For the compound `C=CC(=O)OCC(O)COc1ccccc1` (configuration not stated), the Potency entry in assay [1], in assay [2], in assay [3], in assay [4], in assay [5] and in [6] was “inactive” each time. Also, the Potency result in assay [7] was “inactive”. In addition, the Potency was 38.9 µM (active) in assay [9], 24.3 µM (active) in [14], 27.3 µM (active) in [10] and 30.6 µM (active) in [15].
As for `Cc1cccc(Br)c1`, the Potency entry in [1], in [2], in assay [3], in assay [4], in assay [5] and in assay [6] was “inactive” throughout. The Potency result in assay [7], in [20], in [13], in [9], in assay [14] and in [10] was “inactive” each time. For the same compound, the Potency result in [15], in assay [11] and in assay [12] was “inactive” throughout.
Turning to `CC1CCCNC1` (configuration not stated), the Potency entry in assay [1], in [2], in assay [3], in [4], in assay [5] and in [6] was “inactive” throughout. Moreover, the Potency entry in assay [7], in assay [20], in [13], in assay [9] and in assay [12] was “inactive” throughout.
`CCc1cccc(C)c1`: the Potency result in assay [1], in assay [2], in [3], in [4], in assay [5] and in assay [6] was “inactive” in each case. Besides, the Potency entry in assay [7], in assay [20], in assay [13], in assay [9], in assay [10] and in assay [15] was “inactive” each time. In addition, the Potency result in assay [11] and in assay [12] was “inactive” throughout.
Consider `c1cc(OCC2CO2)cc(OCC2CO2)c1` (configuration not stated), for which the Potency entry in [1], in assay [2], in assay [3], in [4], in assay [5] and in [6] was “inactive” in each case. Besides, the Potency entry in assay [7], in assay [20], in assay [18] and in assay [12] was “inactive” in each case. The figures for the Potency in assay [14], in [10] and in assay [15] were 0.856 µM (active), 0.0763 µM (active) and 1.36 µM (active), respectively.
As for `CC(COC(=O)c1ccccc1)OC(=O)c1ccccc1` (configuration not stated), the Potency result in [1], in assay [2], in assay [3], in assay [4], in assay [5] and in [6] was “inactive” in each case. Besides, the Potency result in [7], in [9], in assay [10] and in assay [11] was “inactive” throughout. Also, the Potency in [15] is 61.1 µM (active).
Consider `C=C(c1ccc(C(=O)O)cc1)c1cc2c(cc1C)C(C)(C)CCC2(C)C`, for which the Potency result in assay [1], in assay [2], in assay [3], in assay [4], in assay [5] and in [6] was “inactive” each time. For the same compound, the Potency entry in assay [7], in assay [14], in assay [11] and in assay [12] was “inactive” in each case. The Potency was 9.77 µM (active) in assay [13], 13.4 µM (active) in assay [9], 77 µM (active) in [10] and 68.6 µM (active) in assay [15].
`COC(=O)C1=C(C)NC(C)=C(C(=O)OCCCN2CCC(c3ccccc3)(c3ccccc3)CC2)C1c1cccc([N+](=O)[O-])c1` (configuration not stated): the Potency entry in assay [1], in assay [2], in [3], in assay [4], in assay [5] and in assay [6] was “inactive” in each case. Moreover, the Potency result in [7], in assay [8] and in [18] was “inactive” each time. Further, the Potency in [14] is 4.73 µM (active); in assay [10], 6.68 µM (active); in [15], 6.68 µM (active); in assay [11], 21.3 µM (active); in [16] it was 16.9 µM (active).
